Experimental data published in PubChem BioAssay.

assay: viability loss of caspase-8 NB7 cells with TRAIL – with/without TRAIL, luminescence panel, confirmation (AID 651596); settings: NB7 neuroblastoma + caspase-8, without TRAIL, NB7 Caspase-8, without TRAIL, mean of runs, at 10 µM

Compound	activity [%]
Cc1cc(Cl)n2c(nc3cc(F)c(F)cc32)c1C#N	99.3
C#CCN(C[C@@H]1[C@@H](OC(=O)NCCCCCC)[C@@H](OC(=O)NCCCCCC)Cn2c(=O)ccc(=O)n21)S(=O)(=O)c1ccc(C)cc1	92.3
COc1ccc(N2Cc3ccc(OC)c(OC)c3C2=O)cc1	37.8
Cc1nc2cc(Nc3nnc(-c4ccccc4)c4ccccc34)ccc2n1C	83.9
CCc1ccc(/C=N/NC(=O)c2ccccn2)cc1	73
O=C(Nc1ccc(N2CCCCC2)cc1)c1ccccc1	58.5
CN1CCc2c(sc(NC(=O)c3ccc([N+](=O)[O-])o3)c2C(N)=O)C1	95.3
NC(c1csc(NC(=O)Nc2cccc(C(F)(F)F)c2)n1)C1CCCCC1 (stereo not given)	94.9
Clc1ccc(CN2CCc3c([nH]c4ccccc34)C2)cc1Cl	-14.6
Cc1ccc(-c2cc(C(=O)N3CCCC3)no2)cc1	67
O=C(COc1ccc(/C=N/NC(=O)c2cc3ccccc3o2)cc1Br)Nc1ccccc1	96.8
CC(C)c1ccc(NC(=O)Nc2nc(C(N)CCc3ccccc3)cs2)cc1 (stereo not given)	98.2
O=C(Nc1ccc(-c2cn3ccsc3n2)cc1)C1CC1	70.2
O=C(Nc1ccc2c(c1)OCCO2)c1ccc(Cl)cc1Cl	66.6
Cc1cccc(/C(N)=N/OC(=O)c2cccc3ccccc23)c1	71
CC1(C)CC(=O)c2sc(NC(=O)c3cccs3)nc2C1	94.2
Cc1ccc(C)c(NC(=S)NC(NC(=O)Cc2cccc3ccccc23)C(Cl)(Cl)Cl)c1 (stereo not given)	87.8
O=C(CC1CCCC1)Nc1nc2ccccc2[nH]1	62.4
COC(=O)Cn1c(=O)c(C(=O)CCl)c(N)n(Cc2ccccc2)c1=O	94.7
Cc1ccc(NC(=O)CSc2ccc(-c3ccc4c(c3)OCO4)nn2)cc1F	44.9

Compound	activity [%]
CCOC(=O)N1CCN(C(=O)CSCC(=O)Nc2nc(-c3ccc(-c4ccccc4)cc3)cs2)CC1	68
COc1ccc(-c2cc3cccc(OC)c3oc2=O)cc1	80.2
CC[C@]12c3[nH]c4ccc(Cl)cc4c3CCN1C(=O)[C@@H](CC(=O)NCc1cccc(C(F)(F)F)c1)C[C@@H]2C(=O)N1CCN(C(=O)c2ccco2)CC1	68.7
Cc1ccc(OCc2nc(-c3ccccn3)no2)c(Br)c1	56.6
O=C1Nc2cc(C(=O)NCCN3CCCCCC3)ccc2S/C1=C/c1ccccc1F	96
Cc1ccc(CSc2nc3ccncc3[nH]2)cc1	99.2
Cc1cccc(Cn2ncc(Cl)c(Cl)c2=O)c1	98.9
C/C(=N\NC(=O)c1cccc(O)c1)c1cccc(NC(=O)c2ccc(F)cc2)c1	77.4
Cc1ccccc1Nc1nc(N)c2ccccc2n1	59.8
Cc1cc(NC(=O)c2ccc(S(=O)(=O)N3CCCC3)cc2)nc2c1c(=O)oc1ccccc12	58.2
CC(C)(C)NCCC(O)c1cc(C(F)(F)F)nc2c(C(F)(F)F)cccc12 (stereo not given)	96.7
CCCCC[C@@H](C)N1C[C@H](COCc2ccccc2)Oc2cc(N3CC[C@H](N(C)C)C3)ccc2S1(=O)=O	45.6
COCCNC(=O)c1ccc2c3n(nc2c1)-c1ccccc1CO3	82
Cc1cc(C(=O)CSc2nnc(N)s2)c(C)n1Cc1cccs1	77.5
O=C(Nc1nc2ccccc2[nH]1)c1ccccc1O	65.9
Cc1ccc(C(=O)Nc2nc3ccccc3c(=O)s2)cc1	80
CCCCCc1cc(=O)oc2c(C(CCN3CCCC3)c3cc(OC)c(OC)c(OC)c3)c(OC)cc(OC)c12 (stereo not given)	69.4
CN(C)CC(O)c1ccc(C=Cc2ccc(Cl)cc2)cc1 (stereo not given)	97.2
O=C(Nc1ccccn1)c1onc2c1CCCC2	78.2
Cc1cc(C)c(C)c(S(=O)(=O)N2CCN(c3ncnc4ccccc34)CC2)c1C	40.1
